Hits are enriched below; roughly 2.8% of the tested compounds scored in any of these assays.
DRD3 antagonist: qHTS of D3 Dopamine Receptor Antagonist: qHTS | D(3) dopamine receptor (Homo sapiens), P35462 | D3R cells, DiscoveRx beta-arrestin luminescence, antagonist mode; stronger effect = lower value | max response, negative = inhibition, % | 2.5% of 360,000 active; in the data active = max response below about -50%; inconclusive = no clear call, values can overlap the other calls
Target sequence (P35462 whole entry, looked up): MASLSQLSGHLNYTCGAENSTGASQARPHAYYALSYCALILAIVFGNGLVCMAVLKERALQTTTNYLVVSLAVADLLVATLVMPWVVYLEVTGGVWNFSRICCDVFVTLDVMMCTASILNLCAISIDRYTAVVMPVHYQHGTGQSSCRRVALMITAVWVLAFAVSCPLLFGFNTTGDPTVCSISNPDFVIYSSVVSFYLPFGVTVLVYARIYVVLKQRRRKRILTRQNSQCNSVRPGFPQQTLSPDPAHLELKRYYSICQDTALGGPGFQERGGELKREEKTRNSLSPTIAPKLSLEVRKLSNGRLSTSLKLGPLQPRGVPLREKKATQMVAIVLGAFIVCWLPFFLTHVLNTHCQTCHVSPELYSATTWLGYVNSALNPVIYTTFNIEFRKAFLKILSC
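Cells plated overnight at 1500 cells/well, then exposed to library compounds with dopamine controls for 90 minutes at 37 degrees C. DiscoveRx reagent added for 30–60 minutes at room temperature; luminescence read, quantitative HTS format.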
RGS4 inh: Inhibitors of Regulator of G Protein Signaling (RGS) 4: qHTS. Regulator of G-protein signaling 4 (Homo sapiens), P49798. Transcreener GDP fluorescence polarization, RGS4-accelerated GTP hydrolysis. Potency, µM (series often up to 114 µM), hits mostly inhibitors. 0.039% of 390,000 active; active = well fitted inhibition curve with a large enough effect; inconclusive = small, poorly fitted or top-dose-only effect; inactive = no such curve, though single readings can be large or run the other way; also: nearly all actives have a fitted effect of over 75% in size
Target sequence (P49798 whole entry, looked up): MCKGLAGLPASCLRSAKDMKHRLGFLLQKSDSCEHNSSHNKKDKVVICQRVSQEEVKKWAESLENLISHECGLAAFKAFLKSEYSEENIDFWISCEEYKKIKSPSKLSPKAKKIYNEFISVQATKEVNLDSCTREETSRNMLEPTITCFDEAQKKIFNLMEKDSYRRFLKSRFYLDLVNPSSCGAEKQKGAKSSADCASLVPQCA
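MLSMR compounds (23 nl, pin-transferred) preincubated 10 min at room temperature with a 500nM (2x) first reagent, then RGS4 at 900nM (2x) plus Transcreener GDP mix added; fluorescence polarization (620/688 nm) read before and after 90 min at 30 °C.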
Akt phos inh: HTS Assay for Inhibitors of Akt Phophorylation: Primary Screen; 0.32% of 360,000 active; activity change, % for hits at 50 µM; Neuro2A IGF-stimulated pAkt S473 HTRF, 20 min; stronger effect = lower value; in the data active = activity change below about -80%; inconclusive = mostly about -51% to -80%
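Neuro2A cells (4,500/well, DMEM with 0.5% FBS) were treated with compound at a single 50 µM final concentration, stimulated with 6 nM IGF for 20 min at 37 °C, and lysed. Phospho-Akt Ser473 was read by HTRF as 665/615 ratio ×10^4.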
PI4K2A inh: qHTS for small molecular inhibitors of PI4K2A; Phosphatidylinositol 4-kinase type 2-alpha (Homo sapiens), Q9BTU6; purified PI4K2A, ADP-Glo luminescence, 1 h; stronger effect = lower value; activity change, negative = inhibition, % at 76.9 µM; 0.13% of 420,000 active; AID 1346378, 2018; in the data active = activity change below about -50%; inconclusive = mostly about -30% to -49%
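In this quantitative HTS, ADP production by PI4K2A was quantified luminescently after 1 h at ambient temperature; 100 microM adenosine served as plate-quality control.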
DRD3 agonist: qHTS of D3 Dopamine Receptor Agonist: qHTS | D3R DiscoveRx beta-arrestin cells, luminescence, 90 min | max activation, % | 0.58% of 410,000 active; in the data active = max activation above about 30%
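Cells at 1500/well, incubated overnight, then treated with pinned compounds (dopamine as control) for 90 min at 37 degrees C. DiscoveRx reagent added for 30 - 60 minutes at room temperature; luminescence read.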
LDHA block: qHTS assay for inhibitors of human lactate dehydrogenase | L-lactate dehydrogenase A chain (Homo sapiens), P00338 | purified LDHA, NADH/diaphorase-resazurin fluorescence; stronger effect = lower value | activity change, % (values are at about 110 or 230 µM) | 0.15% of 480,000 active | AID 1347041, 2019; in the data active = activity change below about -30%; inconclusive = mostly about -25% to -30%
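Human LDH5 at 2 nM final in Tris HCl pH 7.4 with 0.06 mM NADH and 0.2 mM pyruvate, reacted 5 minutes at room temperature. Remaining NADH coupled via diaphorase/resazurin; resorufin fluorescence read at 0 and 20 minutes, normalized to enzyme-free and DMSO wells.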
Hits are given with their value; i = inactive; ? = inconclusive; nt = no result shown; ! = not active in a repeat; [ ] = dose if it differs, or a comment.

SMILES	DRD3 antagonist	RGS4 inh	Akt phos inh	PI4K2A inh	DRD3 agonist	LDHA block
COCCOC(=O)c1c(C)nc(SCC(=O)Nc2cccc3ccccc23)c(C#N)c1-c1ccco1	-65.3	i	i	i	i	i
COc1ccc(S(=O)(=O)N(CCN2CCOCC2)Cc2cc(OC)ccc2OC)cc1	i	i	i	i	i	i
COc1ccc(COCC(O)CN2CCCCC2)cc1OC (centres undefined)	i	i	i	i	i	i
Cn1c(=O)c2sccc2n(CC(=O)NCC2CCCO2)c1=O (centres undefined)	nt	nt	nt	nt	nt	-40.6
CCCC(=O)OCCNc1cc(SCc2ccco2)c2nonc2c1[N+](=O)[O-]	i	i	i	?	i	i
Cc1cc(Cl)c(OCCOCCN2CCCC(C)C2)c(Br)c1 (centres undefined)	?	i	i	i	i	i
CC(C)N1CCN(S(=O)(=O)c2ccccc2)CC1	i	i	i	i	i	i
C/C=C/c1ccc(OCCNCc2ccccc2)c(OC)c1	-77.0	i	i	i	i	i
Cc1cccc(C)c1OCCOCCN1CCN(C)CC1	?	i	i	i	i	-43!
CCOc1cc(CN2CCN(CCOCCO)CC2)ccc1OC	i	i	i	i	i	i
N#Cc1c(-c2ccccc2)[nH]c(=S)[nH]c1=O	-60	i	nt	i	i	i
COc1ccc(C(=O)Oc2ccc3oc(=O)sc3c2)cc1	-51.9	?	i	?	i	i
Cc1ccccc1-n1nc(C(=O)c2cccs2)cc(-c2nc3ccccc3[nH]2)c1=N	i	i	i	i	i	i
O=C1C(Cl)=C(N2CCOCC2)C(=O)N1CCc1ccccc1	i	i	i	i	i	i
CN(C)CCC(=O)C(Cc1ccccc1)c1ccccc1 (centres undefined)	-112	?	i	i	i	i
CCn1nnc2cc(C(=O)Nc3nc(-c4ccc(C)c(C)c4)cs3)ccc21	nt	nt	nt	nt	nt	i
CCCC(C)c1oc(=O)cc(O)c1C (centres undefined)	i	i	i	i	60	i
COc1ccc(-c2ccc(-c3noc(-c4cc(OC)cc(OC)c4)n3)c(OC)n2)cc1	nt	i	nt	i	i	i
CCn1ccc2cc(S(=O)(=O)N3CCC(C(=O)NCCCOC)CC3)ccc21	nt	nt	nt	nt	nt	i
CN(C)CCN1CCN(C(c2ccnc3ccccc23)c2nnnn2-c2ccc3c(c2)OCCO3)CC1 (centres undefined)	i	nt	i	i	i	i
O=C(NC(NC(=S)Nc1c(Cl)cccc1Cl)C(Cl)(Cl)Cl)OCc1ccccc1 (centres undefined)	-68.7	i	i	i	i	i
COc1cccc(C(=O)NCCc2csc(-c3ccccn3)n2)c1	nt	nt	nt	nt	nt	i
COc1ccc(NC(=O)/C(C#N)=C/c2ccc(OCc3cc(=O)n4nc(C)sc4n3)cc2)cc1	nt	i	nt	i	i	i
COc1cc(C(=O)NC(=S)Nc2ccc(Cl)c(C(=O)O)c2)cc(OC)c1OC	-89	i	i	i	i	i
CC(C)[C@H](NC(=O)CCn1ccc2ccc(F)cc21)C(=O)O	nt	nt	nt	nt	nt	i
SMILES	DRD3 antagonist	RGS4 inh	Akt phos inh	PI4K2A inh	DRD3 agonist	LDHA block
Fc1ccc(NC(=S)NN=C2CCCCCC2)cc1	-150	i	i	i	i	i
CCOC(=O)C1(CCc2ccccc2)CCN(Cc2ccc(OC)cc2)CC1	i	i	i	i	i	i
CCOc1ccccc1C(=O)OCc1ccc(C(N)=O)cc1	nt	nt	nt	nt	nt	i
COc1cc(OC)cc(-c2c(-c3cccs3)c3cc(-c4ccc(N(C)C)nc4)ccc3n2C)c1	i	i	i	i	47	i
CCc1nnc(NS(=O)(=O)c2ccc(NC(=S)Nc3ccc(F)cc3)cc2)s1	i	i	i	i	i	i
COc1cccc(NC(=O)C(OC(=O)/C=C/c2ccc3c(c2)OCO3)c2ccccc2)c1 (centres undefined)	-55	i	nt	i	i	i
Cc1noc(NC(=O)c2ccc(Br)o2)n1	nt	nt	nt	nt	nt	i
CCc1ccc(Nc2n[n+](-c3ccccc3)c(-c3cc(OC)c(OC)cc3Br)s2)cc1	-50.9	i	i	i	i	i
COc1ccc(S(=O)(=O)Oc2ccc3oc(=O)c(-c4ccccc4)c(C)c3c2)cc1	nt	nt	nt	nt	nt	i
COc1cccc(C(=O)N2CCOCC2)c1OC	i	i	i	i	i	i
CC(C)Cn1cc(NC(=O)Nc2ccccc2)c2ccccc2c1=O	nt	nt	nt	nt	nt	i
COc1ccc(Nc2cc(C)nc(Nc3ccc(NC(=O)CCc4ccccc4)cc3)n2)cc1	nt	nt	nt	nt	nt	i
COc1cccc(C(=O)Nc2oc3ccccc3c(=O)c2-c2cccc(C)c2)c1	nt	nt	nt	nt	nt	i
CCOC(=O)N1CCN(S(=O)(=O)c2ccc(C(=O)Nc3nnc(CSC)o3)cc2)CC1	i	i	i	i	i	i
CC(OC(=O)CN(C)S(=O)(=O)c1ccc(Cl)cc1)C(=O)Nc1ncc(Cl)cc1Cl (centres undefined)	i	i	i	i	i	i
CC1=C(C(=O)Nc2ccccc2C(=O)NC(C)Cc2ccco2)SCCO1 (centres undefined)	nt	nt	nt	nt	nt	i
Cc1ccc(COc2ccc(C=O)cc2Cl)cc1	nt	nt	nt	nt	nt	i
CC1(C)CC(=O)C2=C(C1)OC1=C(C(=O)CC(C)(C)C1)C2c1ccc(O)c([N+](=O)[O-])c1	i	i	i	i	i	i
CN(C)c1ccc(CNC(=O)c2ccc3nc(CCc4ccccc4)oc3c2)cc1	nt	i	nt	i	48	i
Cc1c(NC(=O)c2cc(-c3cccs3)on2)c(=O)n(-c2ccccc2)n1C	i	i	-83%	i	i	i
Clc1ccc(OCCCCN2CCc3ccccc3C2)cc1	-114	i[11.4 µM]	i	i	i	i
CNCCCC12CCC(c3ccccc31)c1ccccc12	-77!	i	i	i	nt	i
CC(=O)NCCc1c(Cc2ccccc2)[nH]c2ccccc12	nt	27µM!	nt	nt	nt	nt
CC1CCN(CCCNC(=O)c2coc3nc4ccccc4nc23)CC1	-78	i	i	i	i	i
O=C(c1ccco1)N1CCN(C(=O)c2cccs2)CC1	-56.0	i	i	i	i	i

High-throughput results: PubChem BioAssay, National Center for Advancing Translational Sciences (NCATS)
